# Inconclusive results are not listed. Where a call stands in place of a potency, no number is given. Activity calls are given as the source filed them. Unless noted, calls follow the shape of the dose curve; as a rule, active = well fitted curve in the direction sought with a large enough effect; inconclusive = small, poorly fitted or top-dose-only effect, or another doubt; inactive = no such curve, though single readings can be large; an effect the other way counts as inactive or inconclusive.
# Experiments:
# [1] = molecular target: Aldehyde dehydrogenase, mitochondrial (Homo sapiens) (UniProt P05091); test: qHTS for Inhibitors of the Aldehyde Dehydrogenase Family (ALDH2) Confirmatory screens (AID 2061303; active = well fitted inhibition curve with a large enough effect; title and protocol of this record describe different tests; also: nearly all actives have a fitted effect of over 45% in size; also: potency is read from the fitted curve at half-maximal effect)
# [2] = molecular target: Aldehyde dehydrogenase, mitochondrial (Homo sapiens) (UniProt P05091); test: qHTS for Inhibitors of the Aldehyde Dehydrogenase Family (ALDH2) Primary screen (AID 2061308); also: nearly all actives have a fitted effect of over 55% in size
# [3] = molecular target: Retinaldehyde dehydrogenase 3 (Homo sapiens) (UniProt P47895); test: qHTS for Inhibitors of the Aldehyde Dehydrogenase Family (ALDH1A3) Primary screen (AID 2061315)
# [4] = molecular target: Retinaldehyde dehydrogenase 3 (Homo sapiens) (UniProt P47895); test: qHTS for Inhibitors of the Aldehyde Dehydrogenase Family (ALDH1A3) Confirmatory screens (AID 2061311); also: nearly all actives have a fitted effect of over 60% in size; also: potency is read from the fitted curve at half-maximal effect
# [5] = molecular target: Retinal dehydrogenase 2 (Homo sapiens) (UniProt O94788); test: qHTS for Inhibitors of the Aldehyde Dehydrogenase Family (ALDH1A2) Confirmation screens (AID 2061314); also: nearly all actives have a fitted effect of over 65% in size; also: potency is read from the fitted curve at half-maximal effect
# [6] = molecular target: Aldehyde dehydrogenase 1A1 (Homo sapiens) (UniProt P00352); test: qHTS for Inhibitors of the Aldehyde Dehydrogenase Family (ALDH1A1) Confirmatory screens (AID 2061316); also: nearly all actives have a fitted effect of over 65% in size; also: potency is read from the fitted curve at half-maximal effect
# [7] = molecular target: Retinaldehyde dehydrogenase 3 (Homo sapiens) (UniProt P47895); test: qHTS for Inhibitors of the Aldehyde Dehydrogenase Family (ALDH1A3) Validation screen (AID 2061312); also: potency is read from the fitted curve at half-maximal effect; nearly all actives have a fitted effect of over 45% in size
structure (smiles),measurement,setting,value
Cc1cc(C)nc(NC(=C(C#N)C#N)N2CCN(c3cccc(C(F)(F)F)c3)CC2)c1,Potency,[1],14.2 µM (active)
same,Potency,[2],inactive
same,Potency,[3],inactive
CCOc1ccc(NC(=O)N2CCN(c3ccc(Cl)c(Cl)c3)CC2)cc1,Potency,[1],inactive
same,Potency,[4],inactive
same,Potency,[5],inactive
same,Potency,[6],inactive
O=C(CN1CCCN(S(=O)(=O)c2ccc(Br)cc2)CC1)Nc1cccc(C(F)(F)F)c1,Potency,[1],1.15 µM (active)
same,Potency,[4],6.47 µM (active)
same,Potency,[5],25.1 µM (active)
same,Potency,[6],1.45 µM (active)
Cc1ccc(-n2nc(C)c3c(C(=O)Nc4ccc(Br)c(C)c4)cc(C)nc32)cc1,Potency,[1],inactive
same,Potency,[4],inactive
same,Potency,[5],inactive
Cc1noc2c(NCCc3ccccn3)cc(-c3ccccn3)nc12,Potency,[1],inactive
same,Potency,[4],14.1 µM (active)
O=C(Nc1ccc2c(c1)OCO2)Nc1nnc(-c2ccncc2)s1,Potency,[1],inactive
same,Potency,[2],inactive
same,Potency,[3],inactive
same,Potency,[6],inactive
O=C(Nc1ccc(N2CCOCC2)c(F)c1)Nc1nnc(-c2ccncc2)s1,Potency,[1],inactive
same,Potency,[2],inactive
same,Potency,[3],inactive
CCN(CC)c1nc2ccccc2nc1C(=O)Nc1ccc(C(C)=O)cc1,Potency,[1],inactive
same,Potency,[4],inactive
same,Potency,[5],inactive
same,Potency,[6],inactive
NCCCNc1ncnc2ccc(-c3ccc4c(c3)OCO4)cc12,Potency,[1],inactive
same,Potency,[2],inactive
same,Potency,[6],11.3 µM (active)
COc1ccc(Cn2c(=O)[nH]c3cc(C(=O)N4CCN(c5ccccc5)CC4)ccc3c2=O)cc1,Potency,[1],inactive
same,Potency,[4],inactive
same,Potency,[5],inactive
same,Potency,[6],inactive
COc1cccc(-c2cccc(C(=O)N3CCN(C(=O)Nc4ccccc4)CC3)c2)c1,Potency,[1],inactive
same,Potency,[4],inactive
same,Potency,[5],inactive
N#Cc1nc(NCC(F)F)nc(Nc2cc(F)cc(F)c2)n1,Potency,[1],inactive
same,Potency,[2],inactive
same,Potency,[3],inactive
same,Potency,[6],inactive
COc1ccccc1Nc1cc2ccccc2c(=O)[nH]1,Potency,[1],inactive
same,Potency,[4],0.318 µM (active)
same,Potency,[5],inactive
O=C(NCc1ccc(F)cc1)c1ccc2nnc(-c3cccc(C(F)(F)F)c3)n2c1,Potency,[1],inactive
same,Potency,[4],inactive
same,Potency,[5],inactive
same,Potency,[6],inactive
CC1(C)CCC(C)(C)c2cc3c(cc21)Sc1ccccc1N=C3c1ccc(C(=O)O)cc1,Potency,[1],inactive
same,Potency,[4],inactive
same,Potency,[7],6.31 µM (active)
same,Potency,[5],inactive
same,Potency,[3],inactive
COc1ccc(NC(c2nnc(-c3ccccc3)o2)c2ccccc2F)cc1Cl (centres undefined),Potency,[1],inactive
same,Potency,[4],inactive
same,Potency,[5],inactive
same,Potency,[6],inactive
CCc1cc(N2CCOC(c3ccc4cc(OC)ccc4c3)C2)nc(C)n1 (centres undefined),Potency,[1],inactive
same,Potency,[4],inactive
same,Potency,[5],inactive
same,Potency,[6],inactive
O=C(Nc1cccc(C(F)(F)F)c1)c1cc(-c2ccc(Cl)cc2)on1,Potency,[1],inactive
same,Potency,[4],inactive
same,Potency,[5],inactive
Cc1nc(CNc2ncnc3ccc(-c4ccoc4C)cc23)cs1,Potency,[1],inactive
same,Potency,[2],inactive
same,Potency,[3],inactive
O=S(=O)(Nc1ccc(O)c(NS(=O)(=O)c2ccccc2)c1)c1ccccc1,Potency,[1],inactive
same,Potency,[2],inactive
same,Potency,[3],inactive
same,Potency,[6],2.83 µM (active)
COc1ccc(CN(Cc2ccccc2)C(=O)c2ccccc2N)cc1COc1ccc(NC(C)=O)cc1,Potency,[1],inactive
same,Potency,[2],inactive
same,Potency,[3],inactive
CC(C)Sc1ncc(Cl)c(C(=O)Nc2nc3ccc(S(C)(=O)=O)cc3s2)n1,Potency,[1],inactive
same,Potency,[4],inactive
same,Potency,[5],inactive
same,Potency,[6],inactive
CCOC(=O)c1ccc(N2CCN(c3cccc(Cl)c3)CC2)c(NC(=O)Nc2ccc(Cl)cc2)c1,Potency,[1],inactive
same,Potency,[4],inactive
same,Potency,[5],inactive
same,Potency,[6],inactive
Cn1nnnc1Sc1ncnc2scc(-c3ccc([N+](=O)[O-])cc3)c12,Potency,[1],inactive
same,Potency,[2],inactive
same,Potency,[3],inactive
Cc1cccc(-c2ccc(C=O)cc2)c1,Potency,[1],12.6 µM (active)
same,Potency,[4],0.047 µM (active)
same,Potency,[5],39.8 µM (active)
same,Potency,[6],9.37 µM (active)
COc1ccc(CNC(=O)c2cc3c(=O)n(Cc4ccc(OC)cc4)ccc3nc2C)cc1,Potency,[1],inactive
same,Potency,[4],inactive
same,Potency,[5],inactive
same,Potency,[6],inactive
Cc1ccc(NC(=O)N2CCN(c3ccc(Cl)c(Cl)c3)CC2)cc1,Potency,[1],inactive
same,Potency,[4],inactive
same,Potency,[5],inactive
same,Potency,[6],inactive
CCOc1ccc(CCNC(=O)c2ccc(N3N=C(C)CC3=O)cc2)cc1OCC,Potency,[1],1.26 µM (active)
same,Potency,[4],0.1 µM (active)
same,Potency,[5],0.896 µM (active)
same,Potency,[3],inactive
same,Potency,[6],0.896 µM (active)
CCn1cc2nc(SCc3ccc(F)cc3)n(CCc3ccccc3)c(=O)c2n1,Potency,[1],14.1 µM (active)
same,Potency,[4],0.562 µM (active)
same,Potency,[5],7.94 µM (active)
same,Potency,[6],inactive
COc1ccc(N2CCN(C(=S)Nc3cc(C)ccn3)CC2)cc1,Potency,[1],10.1 µM (active)
same,Potency,[4],22.5 µM (active)
same,Potency,[5],12.7 µM (active)
same,Potency,[6],3.18 µM (active)
COc1cccc(N2CCN(c3nc(C(=O)NCc4cccc(C)c4)cs3)CC2)c1,Potency,[1],inactive
same,Potency,[4],inactive
same,Potency,[5],inactive
CN(c1ccccc1)c1ccc(CNc2nn3c(=O)c4ccccc4nc3s2)cc1,Potency,[1],11.2 µM (active)
same,Potency,[4],12.6 µM (active)
same,Potency,[5],inactive
same,Potency,[3],inactive
same,Potency,[6],8.96 µM (active)
Cc1ccc(NC(=O)c2cc(-c3ccc(Br)s3)nc3ccccc23)cc1F,Potency,[1],inactive
same,Potency,[4],inactive
same,Potency,[5],inactive
same,Potency,[6],inactive
O=c1[nH]c2ccc(NCc3ccc(-c4ccc(F)cc4)o3)cc2[nH]1,Potency,[1],0.914 µM (active)
same,Potency,[4],inactive
same,Potency,[5],inactive
CC(C)c1ccc(S(=O)(=O)c2cnc(SCC(=O)Nc3ccc4c(c3)OCCO4)[nH]c2=O)cc1,Potency,[1],inactive
same,Potency,[4],inactive
same,Potency,[5],10.1 µM (active)
same,Potency,[3],inactive
CCOC(=O)Cn1c(=O)oc2cc(S(=O)(=O)N3CCN(c4ccc(C(C)=O)cc4)CC3)ccc21,Potency,[1],7.08 µM (active)
same,Potency,[4],0.355 µM (active)
same,Potency,[5],inactive
CC(=O)Nc1sc2c(c1-c1nc3ccccc3s1)CN(C1COC1)C2,Potency,[1],12.7 µM (active)
same,Potency,[4],8.96 µM (active)
same,Potency,[5],8.96 µM (active)
same,Potency,[3],inactive
same,Potency,[6],2.52 µM (active)
O=C(Nc1ccc([S+](=O)([O-])Nc2nccs2)cc1)c1ccccn1,Potency,[1],inactive
same,Potency,[2],inactive
same,Potency,[3],inactive
same,Potency,[6],inactive
O=C(Nc1cccc(-c2nn3c(=O)cc(N4CCNCC4)nc3s2)c1)c1ccncc1,Potency,[1],7.08 µM (active)
same,Potency,[4],28.2 µM (active)
same,Potency,[5],14.1 µM (active)
same,Potency,[3],inactive
same,Potency,[6],3.18 µM (active)
COc1ccc(S(=O)(=O)N2CCC3(CC2)CC(CC(=O)NC2CC2)CCO3)cc1 (centres undefined),Potency,[1],inactive
same,Potency,[5],inactive
COc1ccc(NC(=O)CN(C)S(=O)(=O)c2ccc(C(=O)N3CCOCC3)s2)cc1,Potency,[1],inactive
same,Potency,[5],inactive
COc1ccc(C2Nc3ccccc3C(=O)N2Cc2ccco2)cc1COc1ccccc1 (centres undefined),Potency,[1],inactive
same,Potency,[4],inactive
same,Potency,[3],inactive
O=C(NCCN1CCN(c2ccccc2)CC1)Nc1cccc(Br)c1,Potency,[1],inactive
same,Potency,[5],inactive
CC(C)NS(=O)(=O)c1ccc(OCC(=O)N2CCN(c3ccccc3F)CC2)cc1,Potency,[1],inactive
same,Potency,[5],inactive
COc1ccc(C2=Nn3c(nnc3-c3ccccc3OC)SC2)c(OC)c1,Potency,[1],inactive
same,Potency,[4],inactive
same,Potency,[3],inactive
same,Potency,[6],14.2 µM (active)
CC(C)(C)OC(=O)N1CCN(c2ccc(NCc3ccc(-c4ccc(C#N)cc4)s3)cc2)CC1,Potency,[1],0.179 µM (active)
same,Potency,[5],inactive
same,Potency,[3],inactive
same,Potency,[6],12.7 µM (active)
COc1ccc(S(=O)(=O)N2C[C@@H](Oc3ccccc3)C[C@@H]2C(=O)N2CCOCC2)cc1,Potency,[1],inactive
same,Potency,[5],inactive
[O-][n+]1onc(-c2ccccc2)c1CO,Potency,[1],inactive
same,Potency,[5],inactive
same,Potency,[3],inactive
CC(=O)Nc1sc2c(c1-c1nc3ccccc3s1)CNCC2,Potency,[1],20.1 µM (active)
same,Potency,[3],inactive
same,Potency,[6],8.96 µM (active)
COc1cc(F)ccc1-c1ccnc2nc(Cc3ccc(F)cc3)nn12,Potency,[1],inactive
same,Potency,[6],inactive
N#Cc1c(-c2cccc(Br)c2)no[n+]1[O-],Potency,[1],inactive
same,Potency,[5],3.57 µM (active)
same,Potency,[3],inactive
same,Potency,[6],12.7 µM (active)
CC(C)N1CCc2c(sc(NC(=O)Cc3ccccc3)c2-c2nc3ccccc3s2)C1,Potency,[1],inactive
same,Potency,[4],inactive
same,Potency,[3],inactive
same,Potency,[6],inactive
CC(=O)N1CCN(c2nc(-c3ccc(Br)cc3)cs2)CC1,Potency,[1],25.1 µM (active)
same,Potency,[4],12.6 µM (active)
same,Potency,[3],inactive
same,Potency,[6],inactive
O=C(OCC#CCSc1nnc(-c2cccc3ccccc23)o1)c1ccco1,Potency,[1],6.34 µM (active)
same,Potency,[3],inactive
same,Potency,[6],6.34 µM (active)
O=C(Nc1cccnc1)c1ccco1,Potency,[1],12.7 µM (active)
same,Potency,[3],inactive
same,Potency,[6],6.34 µM (active)
COc1ccc(-c2no[n+]([O-])c2C#N)cc1,Potency,[1],inactive
same,Potency,[3],inactive
COC(=O)c1ccc(NC(=O)CN2CCN(c3ccc(Cl)cc3)CC2)cc1,Potency,[1],18.2 µM (active)
same,Potency,[5],18.2 µM (active)
Brc1ccc(-c2ccc(C3Nc4cccc5cccc(c45)N3)o2)cc1,Potency,[1],0.896 µM (active)
same,Potency,[4],7.12 µM (active)
same,Potency,[6],10.1 µM (active)
COc1ccc(N2CCN(S(=O)(=O)c3ccc4c(c3)CC(=O)N4)CC2)cc1,Potency,[1],inactive
same,Potency,[4],inactive
same,Potency,[3],inactive
same,Potency,[6],5.17 µM (active)
O=C1c2ccccc2NC(c2ccc(-c3cccc(F)c3)o2)N1O (centres undefined),Potency,[1],20.1 µM (active)
same,Potency,[3],inactive
same,Potency,[6],6.34 µM (active)
COc1ccc(-n2cc(C(=O)Nc3cc(F)ccc3F)c3ccccc3c2=O)cc1,Potency,[1],inactive
same,Potency,[5],inactive
same,Potency,[6],11.5 µM (active)
COc1cc(O)c(C(CC(=O)N2CCN(c3ccc(F)cc3)CC2)c2ccc3c(c2)OCO3)c(OC)c1 (centres undefined),Potency,[1],17.8 µM (active)
same,Potency,[4],12.7 µM (active)
same,Potency,[3],inactive
O=C1Nc2ccccc2/C1=C\c1ccc(O)c(Cl)c1,Potency,[1],10.1 µM (active)
same,Potency,[5],10.1 µM (active)
same,Potency,[3],inactive
COC(=O)[C@H](Cc1ccc(OC)cc1)NC(=O)[C@@H]1CNCCN1S(=O)(=O)c1ccccc1,Potency,[1],inactive
same,Potency,[5],inactive
NC(=O)c1c(NC(=O)c2ccco2)sc2c1CCCC2,Potency,[1],8.96 µM (active)
same,Potency,[5],10.1 µM (active)
same,Potency,[3],inactive
same,Potency,[6],3.57 µM (active)
CCN1c2cc(C(=O)Nc3ccc(C#N)cc3)ccc2C(=O)N2CCCCCC21 (centres undefined),Potency,[1],inactive
same,Potency,[6],6.47 µM (active)
O=C([C@@H]1C[C@H](Oc2ccccc2)CN1S(=O)(=O)c1cccc(F)c1)N1CCOCC1,Potency,[1],inactive
same,Potency,[5],inactive
CCN(CC)c1ccc(NC(=O)Nc2ccc(C(C)=O)cc2)cc1,Potency,[1],inactive
same,Potency,[5],inactive
same,Potency,[3],inactive

# Source: PubChem BioAssay (NCATS)
